Assay results reported in PubChem BioAssay AID743126 (The Scripps Research Institute Molecular Screening Center, 2013).
In all, about 370,000 compounds went through this assay and about 2,100 (0.57%) were called active.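 The calls were made as follows: active = inhibition above mean plus 3 SD of compounds lying within the high and low control bounds (cut at about 19% in these data); inactive = the rest.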 The entries come from a sample that favours actives as a whole.

Target: Group 3 secretory phospholipase A2 (Homo sapiens) (UniProt Q9NZ20)
Sequence (Q9NZ20 whole entry, looked up): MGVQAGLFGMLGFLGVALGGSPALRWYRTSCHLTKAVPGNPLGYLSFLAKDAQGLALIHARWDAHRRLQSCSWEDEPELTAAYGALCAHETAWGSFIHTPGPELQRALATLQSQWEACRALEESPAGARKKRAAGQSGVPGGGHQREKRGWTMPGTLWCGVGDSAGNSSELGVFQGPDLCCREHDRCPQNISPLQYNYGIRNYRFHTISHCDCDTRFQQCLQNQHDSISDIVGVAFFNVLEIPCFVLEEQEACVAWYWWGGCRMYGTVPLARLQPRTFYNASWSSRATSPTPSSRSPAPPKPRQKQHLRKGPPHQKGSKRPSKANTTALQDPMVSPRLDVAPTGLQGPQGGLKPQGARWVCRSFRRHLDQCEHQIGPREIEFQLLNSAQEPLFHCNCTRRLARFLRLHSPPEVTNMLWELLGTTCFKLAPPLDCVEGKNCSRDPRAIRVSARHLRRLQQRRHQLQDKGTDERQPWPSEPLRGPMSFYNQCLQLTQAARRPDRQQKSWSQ
Experiment: HGIII-sPLA2 enzyme inhibition – biochemical, QFRET, BODIPY PC-A2 liposome substrate, primary screen (AID 743126);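 also: 0% = median of test compound wells and 100% = no enzyme DMSO wells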
Settings: QFRET BODIPY PC-A2 liposome hydrolysis, fluorescence; at 12.2 µM; hits give high values

SMILES | inhibition
COC(=O)[C@]12C[C@H](CC(=O)NCCCN3CCCC3=O)C(=O)N(CCc3ccc(OC)c(OC)c3)C1=C[C@H](COCc1ccccc1)O[C@@H]2C | 11.1% (inactive)
Cc1ccc2c(c1)N(CC(=O)N1CCCc3ccccc31)C(=O)C(C)O2 (centres undefined) | 0.55% (inactive)
O=C(CSc1nc2ccccc2n1Cc1ccccc1Cl)N/N=C\c1c[nH]c2ccccc12 | -20.9% (inactive)
O=C(Nc1ccc(CSc2ccccc2)cc1)c1ccc(CN2CCOCC2)cc1 | -16.7% (inactive)
CC(=O)N1CCCN(C2=Nc3ccccc3Sc3ccccc32)CC1 | -5.38% (inactive)
O=C(OC12CCCN(C1)/C(=C/c1ccccc1)C2)c1ccco1 (centres undefined) | 4.15% (inactive)
COC(=O)CC1CCc2cc(C)cc(C(CC(C)C)NC(=O)[C@H](CC(C)C)NC(=O)OCc3ccccc3)c2O1 (some centres undefined) | -3.39% (inactive)
O=C(CSc1ccccc1F)NC1CCS(=O)(=O)C1 (centres undefined) | 1.4% (inactive)
Cc1cccc(C(=O)Nc2c(-c3ccc(F)cc3)nc3ncccn23)c1 | -0.59% (inactive)
Cc1ccc(-n2c(SCC(=O)Nc3cccc4ccccc34)nnc2-c2ccccn2)cc1 | -5.54% (inactive)
COC(=O)[C@]12C[C@H](CC(=O)NCc3ccccc3)C(=O)N(CCc3ccc(OC)c(OC)c3)C1=C[C@H](C(C)(C)C)O[C@@H]2C | -21.4% (inactive)
O=C(NNC(=S)NC1CC2CCC1C2)c1ccc(Cl)cc1 (centres undefined) | 19.4% (active)
O=C(Nc1cc(Cl)cc(Cl)c1)OCCN1CCCC12CCC(c1ccccc1)CC2 (centres undefined) | -8.41% (inactive)
COc1cccc(Cn2cc(COC(=O)Nc3ccc(F)cc3)nn2)c1 | -7.76% (inactive)
CCc1cccc(CC)c1NC(=S)NCc1ccc2[nH]c(C)cc2c1 | 20.3% (active)
COc1ccc(C2CC(c3ccc(Cl)cc3Cl)Nc3nc(N)nn32)cc1OC (centres undefined) | 0.41% (inactive)
Nc1[nH]c(C(=O)c2ccccc2)c(-c2ccc(Br)cc2)c1C(=O)NC1CC1 | 25.4% (active)
Cc1sc2nc(SCC(=O)c3ccc(O)c(O)c3)n(Cc3ccco3)c(=O)c2c1C | 23.9% (active)
O=C(CCc1c[nH]c2ccccc12)NCCOc1ccccc1 | -37% (inactive)
COC(=O)[C@]12C[C@H](CC(=O)NCc3cccc4ccccc34)C(=O)N(CCc3ccc(OC)c(OC)c3)C1=C[C@H](C1CCCC1)O[C@@H]2C | -20.3% (inactive)
COC(=O)c1ccc2nc(-c3ccccc3)c(Cc3ccc(OC)cc3C)n2c1 | -8.3% (inactive)
Cc1cc(C)cc(NC(=O)N2CCC(N(C)CCC(C)C)CC2)c1 | 10.3% (inactive)
CN(CC(=O)Nc1ccc(N2CCOCC2)cc1)CC(=O)Nc1ccccc1[N+](=O)[O-] | 20.6% (active)

SMILES | inhibition
N=C(N)SCc1cccc2ccccc12 | 35.3% (active)
O=C(C1CCN(S(=O)(=O)c2ccccc2)CC1)N1CCN(C2CCCCC2)CC1 | 8.19% (inactive)
CC(C)C(C#CC1CC1)N(Cc1ccc2c(c1)OCO2)C(N)=NC(=O)/C=C/c1cccc(C(F)(F)F)c1 (centres undefined) | 3.76% (inactive)
CCOC(=O)c1csc(NC(=O)Nc2cccc(OC)c2)n1 | -1.84% (inactive)
NC[C@H](Cc1ccccc1)NCCc1cc(C(F)(F)F)cc(C(F)(F)F)c1 | 21.8% (active)
CCOC(=O)c1cccc(NC(=O)CN(C)S(=O)(=O)c2ccc(-c3cocn3)s2)c1 | -2.93% (inactive)
CC[C@]1(O)C[C@@H]2CN(CCc3c([nH]c4ccccc34)[C@@](C(=O)OC)(c3cc4c(cc3OC)N(C)[C@H]3[C@@](O)(C(=O)OC)[C@H](OC(C)=O)[C@]5(CC)C=CCN6CC[C@]43[C@@H]65)C2)C1 | 24.8% (active)
O=C(CNC(=O)c1ccccc1)OC(C(=O)Nc1cc([N+](=O)[O-])ccc1F)c1ccccc1 (centres undefined) | 10.8% (inactive)
COc1ccc(CCNC(=O)CSc2nc3c([nH]2)c(=O)n(C)c(=O)n3C)cc1 | 5.11% (inactive)
O=C(C1CCCN1S(=O)(=O)c1ccccc1)N1CCc2ccccc2C1 (centres undefined) | -2.35% (inactive)
Cc1ccc(C)c(S(=O)(=O)Nc2cc(C)on2)c1 | 6.47% (inactive)
C=CCOc1ccc(/C=N/n2cncn2)cc1OC | 2.27% (inactive)
O=C(CCl)NC1CCCCN(Cc2cccc(C(F)(F)F)c2)C1=O (centres undefined) | 7.99% (inactive)
CCCCn1c(N)c(N(CCOC)C(=O)CSCC(=O)Nc2cccc(C)c2)c(=O)[nH]c1=O | 0.3% (inactive)
CCOc1ccc(Br)cc1CSC(=N)N | 34.9% (active)
CC(Oc1ccc(Cl)cc1)C(=O)Nc1ncccn1 (centres undefined) | 1.61% (inactive)
COC(=O)c1ccc(NC(=S)Nc2cccc(C)n2)cc1 | 7.29% (inactive)
O=C(CSc1nc2ccccc2s1)N=Nc1c(O)[nH]c2ccccc12 | -40.6% (inactive)
CCn1c(SCC(=O)Nc2ccccc2F)nc2c(c1=O)SC(C)C2 (centres undefined) | 0.02% (inactive)
CCCCNC(=O)c1ccc(-n2c(=S)[nH]c3ccccc3c2=O)cc1 | 4.64% (inactive)
COc1ccc(C(=O)CSc2nnc(-c3cnccn3)n2-c2ccc(C)cc2)cc1 | -19.7% (inactive)
Cc1ccc2sc(NNC(=O)c3ccc4c(c3)OCCO4)nc2c1C | 39.7% (active)
CCN(CC(=O)NCCc1ccccc1)S(=O)(=O)c1ccccc1 | 0.93% (inactive)

SMILES | inhibition
CCOc1ccc(Br)cc1S(=O)(=O)N1CCC(C(=O)O)CC1 | 5.01% (inactive)
COc1cccc(CNC(=O)CCN2C(=S)NC(C)(C)CC2C)c1 (centres undefined) | 6.8% (inactive)
COc1ccc(Cn2cc(CN3[C@@H](CC(C)C)COc4cc(Br)ccc4S3(=O)=O)nn2)cc1 | 6.77% (inactive)
CC(=O)Nc1nc2ncccn2c1-c1ccc(C(F)(F)F)cc1 | 11.9% (inactive)
O=C(Nc1cccc(F)c1)c1cc(-c2ccco2)nc2ccccc12 | 23.6% (active)
C=C(C)C1CC23C(=O)C4(C(=O)c5ccccc5)C[C@@]5(C)CCC(CC2C1(C)C)(C4=O)C35OC (some centres undefined) | 4.03% (inactive)
Cc1ccc(C(=O)Nc2nc(N)n(-c3ccccc3)n2)cc1 | 12.6% (inactive)
O=C(CCS(=O)(=O)c1ccccc1)Nc1ccc(Cl)c(Cl)c1 | -9.24% (inactive)
O=C(NNC(=S)NCCCN1CCOCC1)c1ccncc1 | -1.42% (inactive)
CCOc1ccc2[nH]c(=S)sc2c1 | 23.5% (active)
CCOC(=O)NC(=O)C(=CNc1cccc(OC)c1)C(=O)NC(=O)OCC | 5.9% (inactive)
CN(C)S(=O)(=O)c1cccc(NC(=O)COC(=O)/C=C/c2cccs2)c1 | -11.5% (inactive)
CCCCCOC(=O)c1ccc(N2C(=O)C3C4C=CC(C4)C3C2=O)cc1 (centres undefined) | -15.1% (inactive)
CC(C)(C)c1cc2cccnc2n1Cc1ccccc1 | 8.03% (inactive)
O=C(Nc1ccccc1)N1CCN(Cc2nc3ccccc3c(=O)[nH]2)CC1 | 7.43% (inactive)
O=C(Nc1ccc(Br)cc1)OCCN1C(=O)CCC12CCC(c1ccccc1)CC2 (centres undefined) | -1.44% (inactive)
C/C(=N\NC(=O)COc1c(C)cccc1C)c1cccs1 | 2.47% (inactive)
CC(=O)N1CCN(c2ccccc2NC(=S)NC(=O)c2cc3ccccc3o2)CC1 | 3.86% (inactive)
Cc1cc(C)n(-c2nc(C(F)(F)F)nc3ccccc23)n1 | 1.7% (inactive)
CC(C)CC(=O)NC(=S)NNC(=O)c1cccc([N+](=O)[O-])c1 | 24.2% (active)
O=C1C(=O)N(Cc2ccc(-c3ccsc3)cc2)c2ccc(OC(F)(F)F)cc21 | 26% (active)
O=S(=O)(c1ccccc1)N1CCC(c2nc3ccccc3o2)CC1 | -1.51% (inactive)
CC1CCN(C(=S)NC2CC3CCC2C3)CC1 (centres undefined) | 14.4% (inactive)
